From PubChem BioAssay AID372 (MTDP, 2006) come the findings set out here.

As a reminder, the inhibition is the drop in the measured response relative to a control, in per cent.

Out of some 100,000 compounds screened, about 770 (0.77%) were called active. This is one part of a sample in which actives are shown more often than they occur. No stated cut-off is given here; in the data, active means inhibition above about 50%; inactive means the rest.

For this test, the target named is Gag-Pol polyprotein (Human immunodeficiency virus type 1 group M subtype B (isolate HXB2)) (UniProt P04585). The test is described as follows: RNase H inhibition, HIV 1 Gag Pol polyprotein, FRET biochemical assay, screening (AID 372). The settings on record: HIV-1 RT RNase H, FRET RNA/DNA substrate fluorescence; at 10 µM; active compounds read high.
On to `O=C(Nc1ccc(F)cc1F)c1sc2ccccc2c1Cl`, for which the inhibition is 16% (inactive). As to `COc1ccc(OCC(=O)Nc2ccc(-c3nc4cc(C)ccc4o3)cc2)cc1`, the inhibition is 19% (inactive). The same measure for `CCc1nnc(NC(=O)Nc2ccc(Cl)cc2)s1`: 10% (inactive). The same measure for `COc1cc(/C=C2\SC(=S)NC2=O)cc(Cl)c1OS(=O)(=O)c1ccccc1`: 11% (inactive).

On to `COc1ccc(C(=O)NC(=S)Nc2ccc(S(=O)(=O)N=C(N)N)cc2)cc1`, for which the inhibition is 2% (inactive). The same measure for `Cc1ccc(OC(=O)Cn2c(=O)sc3cccc(Cl)c32)cc1C`: 12% (inactive); for `COc1ccc(CC(=O)NNC(=O)c2ccc(Cl)cc2)cc1OC`: 9% (inactive); for `COc1ccc(-c2nc3cc(NC(=S)NC(=O)c4ccccc4OC)ccc3o2)cc1Cl`: 13% (inactive). The same measure for `O=C(N/N=C/c1ccc(Cl)cc1Cl)c1ccc(O)c(O)c1`: 57% (active); for `O=C(NNc1ccc([N+](=O)[O-])cc1)c1ccc([N+](=O)[O-])cc1`: 5% (inactive); for `CC1=NN(c2nc(-c3ccc(F)cc3)cs2)C(=O)/C1=C\c1ccc2c(c1)OCO2`: 58% (active). As to `CNC(=O)c1ccc(N(C)S(=O)(=O)c2ccccc2)cc1`, the inhibition is 2% (inactive). The same measure for `O=C1NC(=S)N(c2ccc(Cl)cc2)C(=O)/C1=C/c1ccc(-c2ccc(F)cc2)o1`: 25% (inactive); for `CCc1ccc(OCCN2CCOCC2)cc1`: 50% (active).

Take `O=C(COc1ccc(Br)cc1Cl)NCCc1ccccc1`: the inhibition was 16% (inactive). The same measure for `COc1cc(C=C2C(=O)c3ccccc3C2=O)ccc1OCc1ccc(F)cc1`: 7% (inactive). The same measure for `Cc1ccc(/C=C2\SC(=S)N(CCC(=O)Nc3nccs3)C2=O)cc1`: 51% (active). For the compound `O=[N+]([O-])c1ccc2nc3c([nH]c4ccccc43)c(Cl)c2c1`, the inhibition is 58% (active). Take `COc1cc(-c2nc(-c3ccccc3)c(-c3cc([N+](=O)[O-])ccc3C)[nH]2)cc(OC)c1OC`: the inhibition is 33% (inactive). The same measure for `O=S(=O)(Nc1ccc(F)cc1F)c1ccc2ccccc2c1`: 15% (inactive). `COC(=O)C1=C(C)N(c2ccccc2)C(=O)/C1=C\c1ccc(C(=O)OC)cc1`: the inhibition was 15% (inactive). In the case of `O=C1NC(=S)S/C1=C/c1cccc(OCc2ccccc2)c1`, the inhibition was 29% (inactive).

On to `O=C(Cc1cccs1)Nc1ccc(/C=C/C(=O)c2ccccc2)cc1`, for which the inhibition is 8% (inactive). With `CCOC(=O)C1=C(c2ccccc2)S/C(=C2/C(=S)C(C)(C)Nc3ccc(C(c4ccccc4)(c4ccccc4)c4ccccc4)cc32)S1`, the inhibition was 27% (inactive).

As to `O=C(COc1ccc2ccccc2c1)Nc1ccccc1C(=O)Nc1ccccc1`, the inhibition is 54% (active). The same measure for `Cc1cc2c(c(=O)o1)C(c1cccs1)C(C#N)=C(N)O2` (centres undefined): 4% (inactive); for `Cc1cc(C(=O)Nc2cc(-c3nc4ccccc4s3)ccc2Cl)ccc1[N+](=O)[O-]`: 52% (active); for `O=C1C=CC(=O)N1c1cccc(Cl)c1`: 19% (inactive). The same measure for `Cc1ccc2cc(C)c(NCc3ccccn3)nc2c1`: 6% (inactive).

On to `CCOc1ccc(NC(=S)NC(=O)/C=C/c2ccc(C)cc2)c([N+](=O)[O-])c1`, for which the inhibition is 21% (inactive). With `O=c1oc2ccc3ccccc3c2cc1-c1nnc(NCc2ccc(F)cc2)s1`, the inhibition was 60% (active).

As to `COc1cc2ccccc2cc1C(=O)Nc1ccc2c(c1)C(=O)c1ccccc1C2=O`, the inhibition was 38% (inactive).

`O=C1C(Cl)=C(Cl)C(=O)N1c1cccc(C(F)(F)F)c1`: the inhibition was 6% (inactive). `COc1ccc2c(c1)c(/C=C/c1nc3ccccc3c(=O)n1-c1ccccc1[N+](=O)[O-])c(C)n2C`: the inhibition was 1% (inactive). The same measure for `Cc1cccc(OCCCOc2cccc(/C=c3\sc4nc5ccccc5n4c3=O)c2)c1`: 3% (inactive). The same measure for `COc1ccc(CCNC(=O)COc2ccc(Cl)cc2Br)cc1OC`: 54% (active). The same measure for `Cc1ccc(S(=O)(=O)/N=C/c2ccc(F)cc2)cc1`: 0% (inactive). As for `NC(N)=NS(=O)(=O)c1ccc(NC(=S)NC(=O)/C=C/c2ccc(Br)cc2)cc1`, the inhibition was 19% (inactive). The same measure for `O=C(O)Cn1cc(/C=C2\C(=O)NC(=S)N(c3ccccc3F)C2=O)c2ccccc21`: 55% (active); for `CCC(=O)Nc1cc(-c2nc3cc(Cl)ccc3o2)ccc1C`: 0% (inactive); for `O=C(Nc1cnc2ccccc2c1)C1COc2ccccc2O1` (centres undefined): 3% (inactive).

Take `O=C(Cn1cc(/C=C2/C(=O)NC(=S)N(c3ccccc3F)C2=O)c2ccccc21)Nc1ccccc1`: the inhibition is 47% (inactive). The same measure for `O=C(Cc1ccccc1)Nc1ccncc1`: 11% (inactive). As to `CC(=O)C1=C(Nc2ccc(Br)cc2)CC(C)(O)C(C(C)=O)C1c1ccc([N+](=O)[O-])cc1` (centres undefined), the inhibition is 4% (inactive).

As to `O=c1c(N=Nc2ccc(Br)cc2)c(O)n(-c2ccccc2)c(=O)n1-c1ccccc1`, the inhibition was 17% (inactive). The same measure for `COCCOC(=O)c1ccc(NC(=O)C(C)Oc2ccc(Cl)cc2C)cc1` (centres undefined): 11% (inactive); for `NC(=O)c1cccc2c1NC(C(=O)O)C1CC=CC21` (centres undefined): 22% (inactive); for `CCOc1ccc(N(CC(=O)NCCSCc2ccc(C)cc2)S(C)(=O)=O)cc1`: 16% (inactive). Turning to `CCOc1ccc(NC(=O)CN(c2ccc(C)c(Cl)c2)S(C)(=O)=O)cc1`, the inhibition is 3% (inactive). Turning to `CC(=O)c1ccc(NS(=O)(=O)c2cccc(S(=O)(=O)c3ccc(Cl)c(Cl)c3)c2)cc1`, the inhibition was 10% (inactive). Take `CC(=O)Nc1ccc2nn(-c3ccc(F)cc3)nc2c1`: the inhibition was 4% (inactive). The same measure for `Cc1nn(-c2ccccc2)c2c1C(c1ccc(O)cc1)C(C#N)=C(N)O2` (centres undefined): 3% (inactive); for `Cc1ccc2nc(/C(C#N)=C/c3ccc(-c4cc([N+](=O)[O-])ccc4O)o3)[nH]c2c1`: 6% (inactive). The same measure for `COc1ccc(C2(CNS(=O)(=O)c3ccccc3)CCCC2)cc1OC`: 0% (inactive). The same measure for `N#Cc1cnn(-c2ccc3ccccc3c2)c1N`: 5% (inactive); for `CCOC(=O)C1=C(O)/C(=C/c2ccc(Br)cc2)SC1=Nc1ccccc1`: 5% (inactive). With `COC(=O)c1cc(C(=O)N2CCC(C(=O)OC)CC2)cc([N+](=O)[O-])c1`, the inhibition is 7% (inactive). The same measure for `CCc1ccc(C=NC23CN4CN(CN(C4)C2)C3)s1`: 5% (inactive); for `CC(C)(C)N1C(=O)c2ccc(C(=O)c3ccc(C(=O)O)cc3)cc2C1=O`: 0% (inactive).
